# Measured values taken from PubChem BioAssay (NCATS).
# Inconclusive results are not listed. A call without a number means that no potency is given here. Values without a mark were called inactive. Calls of active or inactive are those of the source. The call rests on the fitted dose curve; in most records, active means well fitted curve in the direction sought with a large enough effect; inconclusive means small, poorly fitted or top-dose-only effect, or another doubt; inactive means no such curve, though single readings can be large; an effect the other way counts as inactive or inconclusive.
# Legend:
# HACAT = test: qHTS assay to identify novel small-molecules to repurpose for Merkel cell carcinoma treatment (AID 1296009); conditions: MCC and control cell lines, CellTiter-Glo viability, 72 h; at 44.8 µM (top of the series) unless noted; further: nearly all actives have a fitted effect of over 60% in size
# Outline: (§1)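 Cells exposed to NPC (8-point) and MIPE (11-point) compound dilutions for 72 hr at 37 degree celsius; viability read by CellTiter-Glo luminescence, normalized to no-cell and DMSO in-plate controls.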
# MCC-13 = test: as above; conditions: MCC and control cell lines, CellTiter-Glo viability, 72 h; series mostly up to 46 µM
# Outline: as §1
# MCC-26 = test: as above; conditions: MCC and control cell lines, CellTiter-Glo viability, 72 h; series mostly up to 46 µM
# Outline: as §1
# MKL-1 = test: as above; conditions: MCC and control cell lines, CellTiter-Glo viability, 72 h; series mostly up to 46 µM
# Outline: as §1
# MKL-2 = test: as above; conditions: MCC and control cell lines, CellTiter-Glo viability, 72 h; series mostly up to 46 µM
# Outline: as §1
# NIH3T3 = test: as above; conditions: MCC and control cell lines, CellTiter-Glo viability, 72 h; at 44.8 µM (top of the series) unless noted
# Outline: as §1
# UISO = test: as above; conditions: MCC and control cell lines, CellTiter-Glo viability, 72 h; series mostly up to 46 µM
# Outline: as §1
# WaGa = test: as above; conditions: MCC and control cell lines, CellTiter-Glo viability, 72 h; series mostly up to 46 µM
# Outline: as §1
# C33A = test: Primary qHTS to identify gynecologic anti-cancer compounds using libraries of approved drugs and bioactive compounds (AID 1345084); conditions: Gynecologic cancer cell panel viability, ATPlite luminescence, 48 h; series mostly up to 57.5 µM; further: nearly all actives have a fitted effect of over 55% in size
# Outline: (§2)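 Cells, 1,000 per well, were allowed to settle for 16 h at 37 C before compound addition. Five concentrations were tested for 48 h, and viability was read by ATPlite luminescence after 15 min at room temperature.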
# CASKI = test: as above; conditions: Gynecologic cancer cell panel viability, ATPlite luminescence, 48 h; series mostly up to 57.5 µM
# Outline: as §2
# Es-2 = test: as above; conditions: Gynecologic cancer cell panel viability, ATPlite luminescence, 48 h; series mostly up to 57.5 µM
# Outline: as §2
# HeLa = test: as above; conditions: Gynecologic cancer cell panel viability, ATPlite luminescence, 48 h; series mostly up to 57.5 µM
# Outline: as §2
# Hek293T = test: as above; conditions: Gynecologic cancer cell panel viability, ATPlite luminescence, 48 h, control line for the selectivity index; series mostly up to 57.5 µM
# Outline: as §2
# JEG-3 = test: as above; conditions: Gynecologic cancer cell panel viability, ATPlite luminescence, 48 h; series mostly up to 57.5 µM
# Outline: as §2
# OV90 = test: as above; conditions: Gynecologic cancer cell panel viability, ATPlite luminescence, 48 h; series mostly up to 57.5 µM
# Outline: as §2
# PA-1 = test: as above; conditions: Gynecologic cancer cell panel viability, ATPlite luminescence, 48 h; series mostly up to 57.5 µM
# Outline: as §2
# SKOV3 = test: as above; conditions: Gynecologic cancer cell panel viability, ATPlite luminescence, 48 h; series mostly up to 57.5 µM
# Outline: as §2
# Tov-21-G = test: as above; conditions: Gynecologic cancer cell panel viability, ATPlite luminescence, 48 h; series mostly up to 57.5 µM
# Outline: as §2
# Tov112D = test: as above; conditions: Gynecologic cancer cell panel viability, ATPlite luminescence, 48 h; series mostly up to 57.5 µM
# Outline: as §2
# Potency means the concentration at half of the fitted maximal effect.
smiles,measurement,setting,value
C[C@@]12C[C@@]3(O)O[C@@H](O1)[C@]1(COC(=O)c4ccccc4)[C@@H]3C[C@@]12O[C@@H]1O[C@H](CO)[C@@H](O)[C@H](O)[C@@H]1O,outcome,HACAT,inactive
same,Potency,MCC-13,inactive
same,Potency,MCC-26,inactive
same,Potency,MKL-1,inactive
same,Potency,MKL-2,inactive
same,outcome,NIH3T3,inactive
same,Potency,UISO,inactive
same,Potency,WaGa,inactive
CCCNS(=O)(=O)Nc1ncnc(OCCOc2ncc(Br)cn2)c1-c1ccc(Br)cc1,outcome,HACAT,inactive
same,Potency,MCC-13,inactive
same,Potency,MCC-26,inactive
same,Potency,MKL-1,inactive
same,Potency,MKL-2,inactive
same,Potency,UISO,inactive
same,Potency,WaGa,inactive
C[C@@H]1C(=O)O[C@H]2CC34[C@H]5C[C@@H](C(C)(C)C)C36[C@H](OC(=O)[C@@H]6O)O[C@@]4(C(=O)O5)[C@]21O (stereo partly drawn),outcome,HACAT,inactive
same,Potency,MCC-13,inactive
same,Potency,MCC-26,inactive
same,outcome,NIH3T3,inactive
same,Potency,UISO,inactive
CCCCCCCN(CC)CCCC(O)c1ccc(NS(C)(=O)=O)cc1 (stereo not drawn),outcome,HACAT,inactive
same,Potency,MCC-13,inactive
same,Potency,MCC-26,inactive
same,Potency,MKL-1,inactive
same,Potency,MKL-2,inactive
same,Potency,UISO,inactive
same,Potency,WaGa,inactive
C[C@H](NC(=O)Cc1cc(F)cc(F)c1)C(=O)N[C@H](C(=O)OC(C)(C)C)c1ccccc1,outcome,HACAT,inactive
same,Potency,MCC-13,inactive
same,Potency,MCC-26,inactive
same,Potency,MKL-1,inactive
same,Potency,MKL-2,inactive
same,Potency,UISO,inactive
same,Potency,WaGa,inactive
C[C@@H](NCc1cc2ccccc2[nH]1)c1cccc2ccccc12,outcome,HACAT,inactive
same,Potency,MCC-13,inactive
same,Potency,MCC-26,inactive
same,Potency,MKL-1,inactive
same,Potency,MKL-2,inactive
same,Potency,UISO,inactive
same,Potency,WaGa,inactive
C=CC(=O)Nc1cc(NC(=O)c2ccc(C)c(NC(=O)c3ccno3)c2)cc(C(F)(F)F)c1,outcome,HACAT,inactive
same,Potency,MCC-13,inactive
same,Potency,MCC-26,inactive
same,Potency,WaGa,18.7 µM (active)
C[C@](Cc1c[nH]c2ccccc12)(NC(=O)OC1C2CC3CC(C2)CC1C3)C(=O)NC[C@H](NC(=O)CCC(=O)O)c1ccccc1 (stereo partly drawn),outcome,HACAT,inactive
same,Potency,MCC-13,inactive
same,Potency,MCC-26,inactive
same,Potency,MKL-1,inactive
same,Potency,MKL-2,inactive
same,Potency,UISO,inactive
same,Potency,WaGa,inactive
C=C1C[C@@]2(O)O[C@@]3(C[C@H]2C(C)C)[C@H](C)CC[C@H]13,outcome,HACAT,inactive
same,Potency,MCC-13,inactive
same,Potency,MCC-26,inactive
same,Potency,MKL-1,inactive
same,Potency,MKL-2,inactive
same,Potency,UISO,inactive
same,Potency,WaGa,inactive
Nc1ccn(C[C@@H](CO)OCP(=O)(O)O)c(=O)n1,outcome,HACAT,inactive [at 17.4 µM]
same,Potency,MCC-13,inactive
same,Potency,MKL-1,inactive
same,Potency,MKL-2,inactive
same,Potency,UISO,inactive
same,Potency,WaGa,inactive
CC(=O)SCC(Cc1ccccc1)C(=O)NCC(=O)OCc1ccccc1 (stereo not drawn),outcome,HACAT,inactive
same,Potency,MCC-13,inactive
same,Potency,MCC-26,inactive
same,Potency,MKL-2,0.209 µM (active)
same,Potency,UISO,14.8 µM (active)
Cn1cc(C[C@@H](N)C(=O)O)c2ccccc21,outcome,HACAT,inactive [at 17.4 µM]
same,Potency,MCC-13,inactive
same,Potency,MKL-1,inactive
same,Potency,MKL-2,inactive
same,Potency,UISO,inactive
same,Potency,WaGa,inactive
CCCCCCCCCCCCCCCC(=O)OC[C@@H](NC(=O)C(Cl)Cl)[C@H](O)c1ccc([N+](=O)[O-])cc1,outcome,HACAT,inactive
same,Potency,MCC-13,inactive
same,Potency,MCC-26,inactive
same,Potency,MKL-1,inactive
same,Potency,MKL-2,inactive
same,Potency,UISO,inactive
same,Potency,WaGa,inactive
CN(N=O)C(=O)N[C@H]1C(O)OC(CO)[C@@H](O)[C@H]1O (stereo partly drawn),outcome,HACAT,inactive
same,Potency,MCC-13,inactive
same,Potency,MCC-26,inactive
same,Potency,MKL-1,inactive
same,Potency,MKL-2,inactive
same,Potency,UISO,inactive
same,Potency,WaGa,inactive
CC(=O)O[C@H]1C[C@@H]2CC[C@H]3[C@H]4C[C@H]([N+]5(C)CCCCC5)[C@@H](OC(C)=O)[C@@]4(C)CC[C@@H]3[C@@]2(C)C[C@H]1[N+]1(C)CCCCC1,outcome,HACAT,inactive
same,Potency,MCC-13,inactive
same,Potency,MKL-1,inactive
same,Potency,MKL-2,inactive
same,Potency,UISO,inactive
same,Potency,WaGa,inactive
COc1cc(C[C@@H](CO)[C@H](CO)Cc2ccc(O)c(OC)c2)ccc1O,outcome,HACAT,inactive
same,Potency,MCC-13,inactive
same,Potency,MCC-26,inactive
same,Potency,MKL-2,16.6 µM (active)
same,outcome,NIH3T3,inactive
CC(C=CC=C(C)C=CC1=C(C)CCCC1(C)C)=CC=CC=C(C)C=CC=C(C)C=CC1=C(C)CCCC1(C)C,outcome,HACAT,inactive
same,Potency,MCC-13,inactive
same,Potency,MCC-26,inactive
same,Potency,MKL-1,inactive
same,Potency,UISO,inactive
OC[C@@H](O)[C@@H](O)[C@H](O)[C@@H](O)CO,outcome,HACAT,inactive
same,Potency,MCC-13,inactive
same,Potency,MCC-26,inactive
same,Potency,MKL-1,inactive
same,Potency,MKL-2,inactive
same,Potency,UISO,inactive
same,Potency,WaGa,inactive
COc1ccc([C@@H]2CNC(=O)C2)cc1OC1CCCC1,outcome,HACAT,inactive
same,Potency,MCC-13,inactive
same,Potency,MCC-26,inactive
same,Potency,MKL-1,inactive
same,outcome,NIH3T3,inactive
O=C1NC(O)CCN1[C@@H]1O[C@H](CO)[C@H](O)[C@H]1O (stereo partly drawn),outcome,HACAT,inactive
same,Potency,MCC-13,inactive
same,Potency,MCC-26,inactive
same,Potency,MKL-1,inactive
same,Potency,MKL-2,inactive
same,Potency,UISO,inactive
same,Potency,WaGa,inactive
CC(C)(C)[C@H](NC(=O)c1ccc(N)c(Cl)c1)C(=O)N1CCC[C@@H]1C(=O)N[C@H](C#N)CC(=O)O,outcome,HACAT,inactive [at 4.96 µM]
same,"activity change, negative = cytotoxicity",MCC-13,7.54% [at 4.84 µM]
same,"activity change, negative = cytotoxicity",MCC-26,-4.4% [at 4.84 µM]
same,"activity change, negative = cytotoxicity",MKL-1,0.918% [at 4.84 µM]
same,outcome,NIH3T3,inactive [at 4.96 µM]
same,"activity change, negative = cytotoxicity",UISO,4.89% [at 4.84 µM]
same,"activity change, negative = cytotoxicity",WaGa,-0.0966% [at 4.84 µM]
CCOC(=O)[C@@H](N)Cc1ccc(-c2cc(O[C@H](c3ccc(Cl)cc3-n3ccc(C)n3)C(F)(F)F)nc(N)n2)cc1,outcome,HACAT,inactive
same,Potency,MCC-13,inactive
same,Potency,MCC-26,inactive
same,Potency,MKL-1,inactive
same,Potency,UISO,inactive
same,Potency,WaGa,inactive
same,Potency,C33A,inactive
same,Potency,CASKI,inactive
same,Potency,Es-2,inactive
same,Potency,HeLa,inactive
same,Potency,Hek293T,inactive
same,Potency,JEG-3,inactive
same,Potency,OV90,inactive
same,Potency,PA-1,inactive
same,Potency,SKOV3,inactive
same,Potency,Tov-21-G,inactive
same,Potency,Tov112D,inactive
OCCNC1CCCc2c1[nH]c1ccc(-c3ccccc3)cc21 (stereo not drawn),outcome,HACAT,inactive
same,Potency,MCC-13,inactive
same,Potency,MCC-26,inactive
same,Potency,MKL-2,26.4 µM (active)
same,Potency,Es-2,inactive
same,Potency,HeLa,8.91 µM (active)
same,Potency,Hek293T,inactive
same,Potency,JEG-3,inactive
same,Potency,OV90,inactive
same,Potency,PA-1,20 µM (active)
same,Potency,Tov-21-G,inactive
same,Potency,Tov112D,inactive
COC(=O)C1C2CC3c4[nH]c5cc(OC)ccc5c4CCN3CC2CC(OC(=O)c2cc(OC)c(OC)c(OC)c2)C1OC (stereo not drawn),outcome,HACAT,inactive
same,Potency,MCC-13,inactive
same,Potency,MCC-26,inactive
same,Potency,MKL-1,inactive
same,Potency,MKL-2,inactive
same,Potency,UISO,inactive
same,Potency,WaGa,inactive
